# Source: PubChem BioAssay
# KDM5B inhibitor = Primary screen for KDM5B Histone Demethylases FDH-coupled qHTS; 220,000 compounds, 2.6% hits; Potency, µM (highest dose often 57.7 µM), hits mostly inhibitors; KDM5B demethylase, FDH-coupled NADH fluorescence (FDH is formaldehyde dehydrogenase); AID 1347165, 2019; Lysine-specific demethylase 5B (Homo sapiens), Q9UGL1; active means well fitted inhibition curve with a large enough effect; inconclusive means small, poorly fitted or top-dose-only effect; inactive means no such curve, though single readings can be large or run the other way; further: potency means the concentration at half of the fitted maximal effect; 0% is about no effect; nearly all actives have a fitted effect of over 70% in size
#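 Inhibition is measured as reduced NADH fluorescence generation from FDH coupling to formaldehyde release. Truncated KDM5BΔAP at 200 nM final acts on H3K4me3 peptide (12.5 µM in substrate mix) in pH 7.5 HEPES buffer with Tween-20, 30 min, room temperature.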
# IP6K1 inhibitor = Primary qHTS assay for small molecule inhibitors of Inositol hexaphosphate kinase 1 (IP6K1). IP6K1 kinase, ADP-Glo luminescence, 2 h; active compounds read low. activity change, % (series mostly up to about 58 µM). 140,000 compounds, 0.81% hits. AID 1645851, 2021; in the data active means activity change below about -25%; further: on the % scale 0 is the no-effect control and ±100 the full control effect
#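 ADP-Glo luminescence measures ADP made by human IP6K1 during a 2 h RT reaction with ATP/IP6 (mix at 1.3 mM/130 uM); top library doses 57.5 and 19.1 uM final.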
# An asterisk follows results filed as active; i = inactive; ? = inconclusive; nt = no result given. An excerpt weighted towards active compounds, which were near 2.8% of everything screened.
SMILES,KDM5B inhibitor,IP6K1 inhibitor
COc1ccccc1CN(Cc1cccs1)C(=O)Cc1n[nH]c(=O)c2ccccc12,i,nt
CCCCCCn1c(SCC(N)=O)nc2c1c(=O)[nH]c(=O)n2C,i,nt
COc1ccc(OC)c(-c2ncc3c(n2)OCCN(c2cccc(C(F)(F)F)c2)C3=O)c1,i,1
COCCNC(=O)c1cccc2c(=O)c(C)c(-c3ccccc3)oc12,i,nt
Cc1ccc(C)c(-c2csc(NC(=O)c3cc(C)no3)n2)c1,i,nt
N#CC1CCN(C(=O)c2nc(-c3ccc(Cl)cc3Cl)c3ccccn23)CC1,28µM*,20
CNC(=O)c1cccc(-c2cnc(Nc3ccc(N4CCOCC4)cc3)c3c2CCO3)c1,?,-19
Cc1cn2nc(C(=O)Nc3ccc(N(C)C)cc3)cc2c(N(C)Cc2ccccc2)n1,?,-2
O=C(NCc1ccncc1)C1c2ccccc2C(=O)N(Cc2ccccc2)C12CCCCC2 (stereo unspecified),i,nt
CCc1noc(-c2ccn3c(CNC(=O)c4cc(C)cc(C)c4)nnc3c2)n1,i,13
COc1ccc(C(=O)COC(=O)C2(c3ccccc3)CCCC2)cc1F,i,nt
CCOC(=O)N1CCC(N[C@@H]2CC[C@@H]2NC(=O)c2cnc3cccnn23)CC1,32µM*,22
CCn1ccnc1C1CCN(C(=O)Cn2cccnc2=O)CC1,?,-1
CCNC(=O)COc1ccc(NC(=O)c2nn(CC)c(=O)c3ccccc23)cc1,i,nt
COCCNC(=O)c1nc2sccn2c1-c1cccnc1,nt,-2
O=C1Nc2ccc(-c3cccc(C(F)(F)F)c3)cc2C(=O)N2CCN(C(=O)c3cccc(F)c3)C[C@H]12,i,2
C=CCNc1ccccc1C(=O)NC(C(=O)O)c1c(C)n[nH]c1C (stereo unspecified),28µM*,-5
CC(=O)c1ccc(NC(=O)c2cc3c(n2C)CCN(Cc2ccccc2)C3)cc1,i,-3
CC(NS(=O)(=O)c1cccc2nsnc12)C12CC3CC(CC(C3)C1)C2 (stereo unspecified),i,nt
O=C(c1cc(-c2ccc(F)cc2)nc2ccccc12)N1CCC(Cc2nncn2CC2CC2)CC1,28µM*,1
CCCc1nc(SC)ncc1C(=O)NCCc1ccc(OC)c(OC)c1,i,nt
CC(C)c1ccc(NC(=O)c2nc3ccccc3n(C)c2=O)cc1,i,nt
C=CCNC(=O)N[C@H]1C[C@H]2C(=O)Nc3ccc(/C=C/c4ccc(OC)cc4)cc3C(=O)N2C1,22µM*,11
COc1ccccc1-n1cc(-c2ccnc(N3CCCN(C(C)=O)CC3)n2)cn1,32µM*,21
O=C(NC1CC(c2nnc(CO)n2C2CC2)C1)c1cccn2cnnc12 (stereo unspecified),28µM*,8
SMILES,KDM5B inhibitor,IP6K1 inhibitor
O=C(c1cccs1)N1CCN(Cc2ccc(=O)n(CC3CC3)c2)CC1,i,3
CCN(CC)c1cc(CCC(=O)Nc2ccc(OC)c(OC)c2)ccn1,?,9
COc1ccc(-c2ccc3nnc(CNC(=O)c4cc(F)ccc4F)n3n2)cc1,28µM*,15
Cc1noc(C)c1C(=O)NC1CC(=O)N(Cc2cccc(F)c2)C1 (stereo unspecified),i,-2
NC1CCN(Cc2ccc(C(=O)NCc3ccc(S(N)(=O)=O)cc3)c(=O)[nH]2)C1 (stereo unspecified),22µM*,5
FC(F)(F)c1ccc(N2C3CCC2CN(Cc2ccc(-c4cccs4)cc2)C3)cc1,28µM*,-5
Cc1ccc(CNC(=O)c2ccc3c(c2)n(Cc2ccccc2)c(=O)c2ccnn23)o1,32µM*,11
Cc1ccc(CN2CCCn3nc(C)c(-c4ccccc4-c4ccccc4)c32)o1,35µM*,7
Cc1ccc(-c2cc3n(n2)CCCN(C(=O)c2cc(CN4CCOCC4)on2)C3)o1,nt,6
O=C(O)CCNS(=O)(=O)c1ccc(Cl)c(Cl)c1,i,nt
Cc1ccc2oc([C@H]3CCN(Cc4c[nH]c5ccccc45)C3)nc2c1,13µM*,5
CCCCCCCn1c(N2CCOCC2)nc2c1c(=O)[nH]c(=O)n2C,i,nt
CC(=O)c1c(C)oc2c1cc(NS(=O)(=O)c1ccc(Br)cc1)c1ccccc12,i,8
Cc1cc(C)c2c(=O)cc(C(=O)NCC(c3cccs3)N3CCCC3)oc2c1 (stereo unspecified),i,nt
COc1ccc(-c2cc(C(=O)Oc3cccc(C)c3)c3ccccc3n2)cc1,?,-12
CN1CCC2(C1)CN(Cc1ccccc1)c1ccc(C(=O)NCCc3ccccn3)cc12 (stereo unspecified),?,-7
CSc1cccc(NC(=O)N2CCC3(CC2)N=C(c2cccc(Cl)c2)C(=O)N3)c1,i,nt
O=C(O)c1ccccc1O,nt,-5
